Tested on: Vero E6 infected with SARS-CoV-2
Experiment: inhibition of SARS-CoV-2 cytopathic effect; higher = more antiviral protection, active = above 15
Conditions: 48 h

Measured: inhibition of SARS-CoV-2 cytopathic effect

CC(C)(Sc1ccncc1-c1ccc(C#N)c2ccccc12)C(=O)O [verinurad]
inactive: 1 nM -0.56% | 8.33 nM 1.54% | 100 nM 0.77% | 833.33 nM -0.34% | 10000 nM 1.75%

NC(N)=O [urea]
inactive: 1 nM -3.97% | 8.33 nM -3.63% | 100 nM -2.79% | 833.33 nM -2.47% | 10000 nM -3.31%

CNc1ccc([N+](=O)[O-])cc1-n1cnc(-c2ccc(C(F)(F)F)cc2)c1
inactive: 1 nM 1.34% | 8.33 nM 1.42% | 100 nM 0.62% | 833.33 nM 1.02% | 10000 nM -0.19%

Cc1c(C(=O)Nc2ccc(N3C[C@@H](C)O[C@@H](C)C3)nc2)cccc1-c1ccc(OC(F)(F)F)cc1 [sonidegib]
inactive: 1 nM 1.64% | 8.33 nM -0.28% | 100 nM -1.14% | 833.33 nM -2.32% | 10000 nM -7.02%

CC1=C(C(=O)OC(C)C)C(c2cccc([N+](=O)[O-])c2)C(C(=O)OC2CN(C(c3ccccc3)c3ccccc3)C2)=C(N)N1 (stereo not given) [azelnidipine]
inactive: 1 nM 3.44% | 8.33 nM 1.14% | 100 nM -0.26% | 833.33 nM 0.91% | 10000 nM -6.87%

Cc1cc(Cn2nnc3c(-c4ccco4)nc(N)nc32)ccc1N [vipadenant]
inactive: 1 nM 3.17% | 8.33 nM 2.89% | 100 nM 2.73% | 833.33 nM -0.18% | 10000 nM 0.65%

C#CCN1C(C)=C(C(=O)OC)C(c2cccc([N+](=O)[O-])c2)C(C(=O)OCC)=C1C (stereo not given)
inactive: 1 nM 0.91% | 8.33 nM 2.53% | 100 nM 0.36% | 833.33 nM 3.36% | 10000 nM 6.77%

— the supplement of paper PMC13380429
